Measured values reported in PubChem BioAssay (NCI).
Compounds without any hit were thinned out: in the full panel of roughly 79,000, 15% have a hit. The source made the active and inactive calls. Cut-off read from the data, not from the text of the source: active = growth inhibition above about 70%; inactive = the rest.

Tests used:
[1] = NCI Yeast Anticancer Drug Screen. Data for the mec2-1 strain (AID 157); settings: S. cerevisiae mec2-1 strain, stronger effect = higher value
In short: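 Vehicle-treated cultures served as reference for growth inhibition of compound-exposed mec2-1 yeast.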

[2] = NCI Yeast Anticancer Drug Screen. Data for the rad14 strain (AID 159);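 note: 0% = growth of vehicle-treated control cultures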; settings: S. cerevisiae rad14 strain growth inhibition, stronger effect = higher value
In short: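 Screen for anticancer potential: a yeast strain altered in DNA damage repair is grown with compound, and reduced growth is quantified against vehicle controls.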

[3] = NCI Yeast Anticancer Drug Screen. Data for the sgs1 mgt1 strain (AID 161);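 note: 0% = growth of cultures given vehicle only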; settings: S. cerevisiae sgs1 mgt1 strain, stronger effect = higher value
In short: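 Genetically altered yeast, compound exposure, growth inhibition relative to vehicle.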

[4] = NCI Yeast Anticancer Drug Screen. Data for the CLN2oe strain (AID 163);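 note: 0% = growth of vehicle-only control cultures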; settings: S. cerevisiae CLN2oe strain, stronger effect = higher value
In short: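 Inhibition relative to vehicle-treated yeast is reported. Cells: strain with genetic alteration in cell-cycle control, grown with compound.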

[5] = NCI Yeast Anticancer Drug Screen. Data for the cln2 rad14 strain (AID 165);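 note: 0% = growth equal to vehicle treated cultures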; settings: S. cerevisiae cln2 rad14 strain, stronger effect = higher value
In short: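 Each compound was tested on cln2 rad14 yeast. Inhibition of growth was calculated against vehicle-exposed controls.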

[6] = NCI Yeast Anticancer Drug Screen. Data for the bub3 strain (AID 167); settings: S. cerevisiae bub3 mutant strain, stronger effect = higher value
In short: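 Screening used yeast with an engineered genetic alteration affecting cell cycle control. Compound-exposed cultures were compared with vehicle cultures, and reduced growth was taken as inhibition.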

[7] = NCI Yeast Anticancer Drug Screen. Data for the wt2 strain (AID 169);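 note: 0% = growth of vehicle-treated yeast cultures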; settings: S. cerevisiae wt2 strain growth inhibition, stronger effect = higher value
In short: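 Inhibition of yeast growth was determined after compound treatment, normalised to controls receiving only vehicle.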

[8] = NCI Yeast Anticancer Drug Screen. Data for the mlh1 strain (AID 171);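 note: 0% = growth of vehicle-treated control cultures of the same strain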; settings: S. cerevisiae mlh1 strain growth inhibition, stronger effect = higher value
In short: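 Vehicle-normalised growth inhibition of a repair- or checkpoint-altered yeast strain following compound treatment.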

[9] = NCI Yeast Anticancer Drug Screen. Data for the sgs1 strain (AID 173);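 note: 0% = growth of vehicle-only control cultures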; settings: S. cerevisiae sgs1 mutant, stronger effect = higher value
In short: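 Screen format: yeast with repair or checkpoint alterations, compound exposure, growth read relative to vehicle.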

[10] = NCI Yeast Anticancer Drug Screen. Data for the mlh1 rad18 strain (AID 175); settings: S. cerevisiae mlh1 rad18 strain growth inhibition, stronger effect = higher value
In short: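 Vehicle-treated cultures served as the reference for growth inhibition in a yeast strain carrying DNA damage repair alterations exposed to each compound.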

[11] = NCI Yeast Anticancer Drug Screen. Data for the rad18 strain (AID 177); settings: S. cerevisiae rad18 mutant growth inhibition, stronger effect = higher value
In short: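 Test articles were incubated with altered yeast defective in DNA damage repair. Results are given as inhibition of growth versus vehicle.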

[12] = NCI Yeast Anticancer Drug Screen. Data for the rad52 strain (AID 147);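 note: 0% = growth of vehicle-treated control cultures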; settings: S. cerevisiae rad52 mutant growth inhibition, stronger effect = higher value
In short: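 Vehicle-treated cultures served as the reference for growth inhibition of compound-exposed yeast bearing a DNA repair mutation.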

[13] = NCI Yeast Anticancer Drug Screen. Data for the wt1 strain (AID 149);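 note: 0% = growth of vehicle-treated wt1 cultures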; settings: S. cerevisiae wt1 strain (SPY 50644) growth inhibition, stronger effect = higher value
In short: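 Using yeast strain wt1, compound-induced growth inhibition was determined against vehicle-treated cultures.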

[14] = NCI Yeast Anticancer Drug Screen. Data for the rad50EPP+ strain (AID 151);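 note: 0% = growth of vehicle-treated control cultures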; settings: S. cerevisiae rad50 mutant strain, stronger effect = higher value
In short: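 In this screen, rad50EPP+ yeast were exposed to compounds. Growth inhibition was scored against vehicle-treated controls.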

[15] = NCI Yeast Anticancer Drug Screen. Data for the mgt1 strain (AID 153); settings: S. cerevisiae mgt1 mutant growth inhibition, stronger effect = higher value
In short: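 mgt1 strain exposed; growth vs vehicle control recorded as inhibition.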

[16] = NCI Yeast Anticancer Drug Screen. Data for the rad50 strain (AID 155);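 note: 0% = growth of vehicle-only cultures of the same strain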; settings: S. cerevisiae rad50 strain growth inhibition, stronger effect = higher value
In short: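 Relative growth inhibition (compound vs vehicle) was measured in yeast with a defined repair-gene alteration.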

[17] = at 5.0 µM (retest, dose inferred, filed as 0.5)
[18] = at 50.0 µM (retest, dose inferred, filed as 5.0)

Measured: growth inhibition

CC1=C(C(=O)NCc2ccccc2)C(c2ccccc2)C(C(=O)NCc2ccccc2)=C(C)N1
inactive: [1]; [17] 11% | [1]; at 11.0 µM -3% | [1]; at 33.0 µM 18% | [2]; at 1.2 µM 1% | [2]; at 3.7 µM 4% | [2]; at 11.0 µM 6% | [2]; at 33.0 µM 16% | [3]; [17] -1% | [4]; at 1.2 µM -5% | [4]; at 3.7 µM 1% | [4]; at 11.0 µM -2% | [4]; at 33.0 µM 4% | [4]; at 100.0 µM 63% | [5]; [17] -7% | [5]; [18] 51% | [5]; at 50.0 µM 11.4% | [6]; at 1.2 µM -1% | [6]; at 3.7 µM 1% | [6]; [17] 6% | [6]; at 11.0 µM 0% | [6]; at 33.0 µM 45% | [7]; at 1.2 µM -1% | [7]; at 3.7 µM 7% | [7]; at 11.0 µM -3% | [7]; at 33.0 µM 10% | [8]; at 1.2 µM -4% | [8]; at 3.7 µM -3% | [8]; at 11.0 µM -3% | [8]; at 33.0 µM 8% | [9]; at 1.2 µM -1% | [9]; at 3.7 µM -2% | [9]; at 11.0 µM 5% | [9]; at 33.0 µM 40% | [10]; [17] 4% | [11]; at 1.2 µM 2% | [11]; at 3.7 µM 3% | [11]; at 11.0 µM 7% | [11]; at 33.0 µM 60%
active: [1]; [18] 81% | [1]; at 50.0 µM 93.3% | [1]; at 100.0 µM 94% | [2]; at 100.0 µM 92% | [3]; [18] 82% | [3]; at 50.0 µM 70.7% | [6]; [18] 84% | [6]; at 50.0 µM 87.8% | [6]; at 100.0 µM 94% | [7]; at 100.0 µM 91% | [8]; at 100.0 µM 96% | [9]; at 100.0 µM 93% | [10]; [18] 82% | [10]; at 50.0 µM 93.1% | [11]; at 100.0 µM 96%

NC(=S)NC(=S)Nc1ccccc1
inactive: [12]; at 1.2 µM -7% | [12]; at 3.7 µM -4% | [12]; at 11.0 µM -3% | [12]; at 33.0 µM 1% | [12]; at 100.0 µM 23% | [13]; at 1.2 µM -6% | [13]; at 3.7 µM -5% | [13]; at 11.0 µM -6% | [13]; at 33.0 µM 0% | [13]; at 100.0 µM 16% | [14]; at 1.2 µM -6% | [14]; at 3.7 µM -10% | [14]; at 11.0 µM -12% | [14]; at 33.0 µM -12% | [14]; at 100.0 µM -10% | [15]; at 1.2 µM -6% | [15]; at 3.7 µM -3% | [15]; at 11.0 µM 2% | [15]; at 33.0 µM 16% | [16]; at 1.2 µM 0% | [16]; at 3.7 µM -47% | [16]; [17] -1% | [16]; at 11.0 µM 18% | [16]; at 33.0 µM 5% | [16]; [18] 2% | [16]; at 50.0 µM 23.5% | [1]; at 1.2 µM -4% | [1]; at 3.7 µM -2% | [1]; [17] -2% | [1]; at 11.0 µM 2% | [1]; at 33.0 µM 8% | [1]; [18] 10% | [1]; at 50.0 µM 38.5% | [1]; at 100.0 µM 62% | [2]; at 1.2 µM -6% | [2]; at 3.7 µM -3% | [2]; at 11.0 µM 0% | [2]; at 33.0 µM 8% | [3]; [17] -3% | [3]; [18] 49% | [4]; at 1.2 µM -19% | [4]; at 3.7 µM -22% | [4]; at 11.0 µM -16% | [4]; at 33.0 µM -18% | [4]; at 100.0 µM -13% | [5]; [17] -25% | [5]; [18] 8% | [5]; at 50.0 µM 68.7% | [6]; at 1.2 µM -11% | [6]; at 3.7 µM -13% | [6]; [17] -13% | [6]; at 11.0 µM -14% | [6]; at 33.0 µM -8% | [6]; [18] 18% | [6]; at 50.0 µM 34.6% | [6]; at 100.0 µM 34% | [7]; at 1.2 µM -5% | [7]; at 3.7 µM 6% | [7]; at 11.0 µM -1% | [7]; at 33.0 µM 1% | [7]; at 100.0 µM 42% | [8]; at 1.2 µM -3% | [8]; at 3.7 µM 0% | [8]; at 11.0 µM 4% | [8]; at 33.0 µM 17% | [9]; at 1.2 µM 2% | [9]; at 3.7 µM 9% | [9]; at 11.0 µM 24% | [9]; at 33.0 µM 44% | [10]; [17] -1% | [10]; [18] 31% | [11]; at 1.2 µM -3% | [11]; at 3.7 µM -1% | [11]; at 11.0 µM 3% | [11]; at 33.0 µM 21%
active: [15]; at 100.0 µM 80% | [16]; at 100.0 µM 79% | [2]; at 100.0 µM 93% | [3]; at 50.0 µM 82.5% | [8]; at 100.0 µM 85% | [9]; at 100.0 µM 95% | [10]; at 50.0 µM 77% | [11]; at 100.0 µM 95%

O=C1c2cccnc2C(=O)C2C3C=CC(C3)C12 (centres undefined)
inactive: [12]; at 1.2 µM 12% | [12]; at 3.7 µM 35% | [13]; at 1.2 µM 16% | [13]; at 3.7 µM 20% | [13]; at 11.0 µM 43% | [14]; at 1.2 µM 30% | [15]; at 1.2 µM 12% | [15]; at 3.7 µM 32% | [15]; at 11.0 µM 65% | [16]; at 1.2 µM 31% | [16]; [17] 29% | [1]; at 1.2 µM 19% | [1]; at 3.7 µM 34% | [1]; [17] 37% | [2]; at 1.2 µM 20% | [2]; at 3.7 µM 44% | [3]; [17] 56% | [4]; at 1.2 µM 10% | [4]; at 3.7 µM 16% | [4]; at 11.0 µM 30% | [5]; [17] -31% | [5]; at 50.0 µM 45.5% | [6]; at 1.2 µM 9% | [6]; at 3.7 µM 30% | [6]; [17] 57% | [7]; at 1.2 µM 16% | [7]; at 3.7 µM 36% | [8]; at 1.2 µM 28% | [8]; at 3.7 µM 55% | [9]; at 1.2 µM 18% | [9]; at 3.7 µM 36% | [11]; at 1.2 µM 29%
active: [12]; at 11.0 µM 78% | [12]; at 33.0 µM 94% | [12]; at 100.0 µM 98% | [13]; at 33.0 µM 91% | [13]; at 100.0 µM 99% | [14]; at 3.7 µM 82% | [14]; at 11.0 µM 92% | [14]; at 33.0 µM 96% | [14]; at 100.0 µM 97% | [15]; at 33.0 µM 94% | [15]; at 100.0 µM 98% | [16]; at 3.7 µM 73% | [16]; at 11.0 µM 91% | [16]; at 33.0 µM 97% | [16]; [18] 96% | [16]; at 50.0 µM 99.4% | [16]; at 100.0 µM 94% | [1]; at 11.0 µM 87% | [1]; at 33.0 µM 98% | [1]; [18] 98% | [1]; at 50.0 µM 99.5% | [1]; at 100.0 µM 99% | [2]; at 11.0 µM 87% | [2]; at 33.0 µM 99% | [2]; at 100.0 µM 99% | [3]; [18] 98% | [3]; at 50.0 µM 99.2% | [4]; at 33.0 µM 75% | [4]; at 100.0 µM 97% | [5]; [18] 85% | [6]; at 11.0 µM 72% | [6]; at 33.0 µM 95% | [6]; [18] 98% | [6]; at 50.0 µM 98.4% | [6]; at 100.0 µM 99% | [7]; at 11.0 µM 78% | [7]; at 33.0 µM 97% | [7]; at 100.0 µM 99% | [8]; at 11.0 µM 92% | [8]; at 33.0 µM 98% | [8]; at 100.0 µM 99% | [9]; at 11.0 µM 75% | [9]; at 33.0 µM 93% | [9]; at 100.0 µM 98% | [10]; [17] 72% | [10]; [18] 98% | [10]; at 50.0 µM 99.2% | [11]; at 3.7 µM 76% | [11]; at 11.0 µM 91% | [11]; at 33.0 µM 96% | [11]; at 100.0 µM 97%
